Active and inactive are the calls of the source. Unless noted, calls come from the whole dose curve; as a rule, active = well fitted curve in the direction sought with a large enough effect in the repeat runs; inconclusive = weak or mixed curves; inactive = no such curve, though single readings can be large; an effect the other way counts as inactive or inconclusive.
Assays:
[1] = qHTS assay for small molecules that induce genotoxicity in human embryonic kidney cells expressing luciferase-tagged ATAD5 (AID 651632); note: nearly all actives have a fitted effect of over 15% in size
In short: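 Luminescent reporter readout, HEK293T ATAD5-luc line: 16 hr drug exposure (37C, 5% CO2) followed by Amplite, 30 min RT.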

[2] = qHTS assay for small molecule agonists of the p53 signaling pathway - cell viability (AID 651633; calls by dose curve;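 note: p53RE-bla HCT reporter cells with a stable beta-lactamase p53 reporter; series mostly up to about 83 µM; nearly all actives have a fitted effect of over 30% in size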)
In short: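 p53RE-bla cells were treated with compound for 16 hours at 37 C. Cytotoxicity was then measured as CellTiter-Glo luminescence after 30 min at room temperature.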

[3] = qHTS assay for small molecules that induce genotoxicity in human embryonic kidney cells expressing luciferase-tagged ATAD5 - cell viability (AID 651634; calls by dose curve; note: nearly all actives have a fitted effect of over 25% in size; note: potency is the fitted concentration of half-maximal effect)
In short: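 Viability read: CellTiter-Fluor fluorescence, 30 min at 37C. Cells: HEK293T, luciferase-tagged ATAD5. Exposure: 15.5 hr, 37C, 5% CO2, compound or DMSO vehicle.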

[4] = qHTS assay to test for compound auto fluorescence at 590 nm (red) in HepG2 cells (AID 720674)
In short: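 Seeding: 2,000 HepG2 cells/well, MEM/10% FBS, overnight 37 C. Dosing: compound vs DMSO. Incubation: 1 hr, 37 C, 5% CO2. Read: fluorescence 540 ex/590 em, Rose Bengal sodium as red reference.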

[5] = qHTS assay to test for compound auto fluorescence at 535 nm (green) in HepG2 cells (AID 720675)
[6] = qHTS assay to test for compound auto fluorescence at 460 nm (blue) in HEK293 cells (AID 720678)
In short: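 Blue-channel (Ex/Em 405/460 nm) intensity measured in HEK293 cultures after overnight compound exposure at 37C; signal expressed relative to triamterene. Cells plated 2,000 per well in 10% dialyzed FBS medium and allowed 4-5 hr to attach.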

[7] = qHTS assay to test for compound auto fluorescence at 590 nm (red) in HEK293 cells (AID 720679)
In short: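 Red-channel autofluorescence (Ex/Em 540/590 nm; Rose Bengal sodium reference) was measured after overnight 37C, 5% CO2 exposure of attached HEK293 cells, 2,000 per well in medium with 10% dialyzed FBS.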

[8] = qHTS assay to test for compound auto fluorescence at 535 nm (green) in HEK293 cells (AID 720680)
[9] = qHTS assay to test for compound auto fluorescence at 460 nm (blue) in HEK293 cell free culture (AID 720681)
In short: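 Compounds were added to cell-free DMEM with 10% FBS and fluorescence read directly. The blue channel used 405 nm excitation and 460 nm emission, with triamterene as the reference fluorophore.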

[10] = qHTS assay to test for compound auto fluorescence at 535 nm (green) in HEK293 cell free culture (AID 720682)
In short: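 Read-out: 485/535 nm fluorescence intensity, calibrated against fluorescein. Medium only (DMEM + 10% FBS, no cells); test compound or DMSO vehicle added by pintool before plate reading.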

[11] = qHTS assay to test for compound auto fluorescence at 590 nm (red) in HEK293 cell free culture (AID 720683)
In short: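 Cell-free wells of DMEM with 10% FBS received compound, and intrinsic fluorescence was read at excitation/emission 540/590 nm. Values expressed as equivalence to Rose Bengal sodium.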

[12] = qHTS assay to test for compound auto fluorescence at 590 nm (red) in HepG2 cell free culture (AID 720684)
In short: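 Compound was pinned into wells holding MEM with 10% FBS and no cells, and red fluorescence was read at Ex/Em 540/590 nm. Signal is expressed as auto fluorescence equivalency relative to Rose Bengal sodium.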

[13] = qHTS assay to test for compound auto fluorescence at 460 nm (blue) in HepG2 cell free culture (AID 720685)
In short: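 Compound (23 nL) or DMSO pinned into cell-free MEM with 10% FBS; blue fluorescence read at 405/460 nm excitation/emission, expressed as auto-fluorescence equivalency to triamterene.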

[14] = qHTS assay to test for compound auto fluorescence at 535 nm (green) in HepG2 cell free culture (AID 720686)
[15] = qHTS assay to test for compound auto fluorescence at 460 nm (blue) in HepG2 cells (AID 720687)
In short: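 HepG2 cells in MEM with 10% FBS, attached overnight at 37 C, were exposed to compound or DMSO for 1 hr at 37 C, 5% CO2. Blue fluorescence was read at 405/460 nm, with triamterene as reference fluorophore.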

[16] = molecular target: Glucocorticoid receptor (Homo sapiens) (UniProt P04150); test: qHTS assay to identify small molecule agonists of the glucocorticoid receptor (GR) signaling pathway (AID 720691; active = well fitted activation curve with a large enough effect in the signal ratio in the repeat runs, not every such curve was filed as active; inconclusive = weak or mixed curves, or effect the other way; inactive = no such curve, though single readings can be large or run the other way; the % refers to the signal ratio; note: potency is the fitted concentration of half-maximal effect)
In short: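 qHTS in GR-bla HeLa cells: 4 h settling at 37 C/5% CO2, 18 h compound incubation at 37 C, 2 h LiveBLAzer B/G FRET substrate at room temperature, fluorescence intensity measured.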

[17] = qHTS assay for small molecule disruptors of the mitochondrial membrane potential - cell viability (AID 720634; calls by dose curve;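 note: human HepG2 liver cancer cells; series mostly up to about 83 µM; nearly all actives have a fitted effect of over 20% in size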)
In short: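 HepG2, 1 hr compound, 37 C. ATP luminescence via CellTiter-Glo, 30 min RT, same well as m-MPI.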

[18] = molecular target: Glucocorticoid receptor (Homo sapiens) (UniProt P04150); test: qHTS assay to identify small molecule antagonists of the glucocorticoid receptor (GR) signaling pathway (AID 720692; active = well fitted inhibition curve with a large enough effect in the signal ratio in the repeat runs, not every such curve was filed as active; inconclusive = weak or mixed curves, or effect the other way; inactive = no such curve, though single readings can be large or run the other way; the % refers to the signal ratio; note: potency is the fitted concentration of half-maximal effect)
In short: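 Inhibition of glucocorticoid signalling is measured in HeLa cells with a GRE-controlled beta-lactamase reporter; cells are co-treated with compound and 5 nM dexamethasone (final) for 18 h before FRET substrate readout.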

[19] = qHTS assay for small molecule disruptors of the mitochondrial membrane potential (AID 720635); note: potency is the fitted concentration of half-maximal effect
In short: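 HepG2 cells exposed to compound 1 hr at 37C, then Mito-MPS dye 30 min. Ratio read of aggregate (540/590 nm) versus monomer (490/535 nm) fluorescence.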
% is set by controls: 0 for no effect and ±100 for the full control effect.

Chain of Glucocorticoid receptor (Homo sapiens) (P04150 whole entry, looked up): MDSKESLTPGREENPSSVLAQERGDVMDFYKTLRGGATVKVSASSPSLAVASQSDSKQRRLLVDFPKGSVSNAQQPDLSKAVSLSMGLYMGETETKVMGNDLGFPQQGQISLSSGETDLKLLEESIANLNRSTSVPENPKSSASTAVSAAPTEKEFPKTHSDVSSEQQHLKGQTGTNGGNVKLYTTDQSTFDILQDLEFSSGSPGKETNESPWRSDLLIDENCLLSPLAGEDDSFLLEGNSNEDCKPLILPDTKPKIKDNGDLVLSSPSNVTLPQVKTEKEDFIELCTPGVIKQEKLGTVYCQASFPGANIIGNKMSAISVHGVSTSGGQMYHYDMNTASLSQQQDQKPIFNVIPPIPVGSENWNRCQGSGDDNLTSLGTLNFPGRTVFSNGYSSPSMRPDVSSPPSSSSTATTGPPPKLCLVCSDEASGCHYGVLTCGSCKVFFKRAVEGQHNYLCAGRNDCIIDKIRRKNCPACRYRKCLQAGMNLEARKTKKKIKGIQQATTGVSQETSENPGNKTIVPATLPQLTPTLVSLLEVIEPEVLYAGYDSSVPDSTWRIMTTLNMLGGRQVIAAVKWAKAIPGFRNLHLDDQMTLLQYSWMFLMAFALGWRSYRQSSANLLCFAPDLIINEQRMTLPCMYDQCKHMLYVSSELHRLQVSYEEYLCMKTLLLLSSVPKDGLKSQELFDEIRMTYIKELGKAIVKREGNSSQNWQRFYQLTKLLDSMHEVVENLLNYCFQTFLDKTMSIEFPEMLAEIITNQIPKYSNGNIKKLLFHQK

C1=C\CC/C=C\CC/C=C\CC/1
inactive: Potency [1] | Potency [2] | Potency [3] | outcome [4] | outcome [5] | Potency [6] | outcome [7] | outcome [8] | Potency [9] | outcome [10] | outcome [11] | outcome [12] | Potency [13] | outcome [14] | Potency [15] | Potency [16]

NC(=O)c1c(Cl)cccc1Cl
inactive: Potency [1] | Potency [3] | Potency [17] | outcome [4] | outcome [5] | Potency [6] | outcome [7] | outcome [8] | Potency [9] | outcome [10] | outcome [11] | outcome [12] | Potency [13] | outcome [14] | Potency [15]

CC/C=C\C#N
inactive: Potency [1] | Potency [2] | Potency [3] | Potency [17] | outcome [4] | outcome [5] | Potency [6] | outcome [7] | outcome [8] | Potency [9] | outcome [10] | outcome [12] | Potency [13] | outcome [14] | Potency [15] | Potency [16] | Potency [18]

OC[C@H]1O[C@@H]2O[C@H]3[C@H](O)[C@@H](O)[C@@H](O[C@H]4[C@H](O)[C@@H](O)[C@@H](O[C@H]5[C@H](O)[C@@H](O)[C@@H](O[C@H]6[C@H](O)[C@@H](O)[C@@H](O[C@H]7[C@H](O)[C@@H](O)[C@@H](O[C@H]8[C@H](O)[C@@H](O)[C@@H](O[C@H]9[C@H](O)[C@@H](O)[C@@H](O[C@H]1[C@H](O)[C@H]2O)O[C@@H]9CO)O[C@@H]8CO)O[C@@H]7CO)O[C@@H]6CO)O[C@@H]5CO)O[C@@H]4CO)O[C@@H]3CO
inactive: Potency [1] | Potency [2] | Potency [3] | Potency [17] | outcome [4] | outcome [5] | Potency [6] | outcome [7] | outcome [8] | Potency [9] | outcome [10] | outcome [11] | outcome [12] | Potency [13] | outcome [14] | Potency [15] | Potency [16] | Potency [18]

CCCCCCOC(=O)CC(CC(=O)OCCCCCC)(OC(=O)CCC)C(=O)OCCCCCC
inactive: Potency [1] | Potency [2] | Potency [3] | Potency [17] | outcome [4] | outcome [5] | Potency [6] | outcome [7] | outcome [8] | Potency [9] | outcome [10] | outcome [11] | outcome [12] | Potency [13] | outcome [14] | Potency [15] | Potency [16] | Potency [18]

O=C(O)c1ccccc1-c1ccc(C(F)(F)F)cc1
inactive: Potency [1] | Potency [3] | Potency [17] | outcome [4] | outcome [5] | Potency [6] | outcome [7] | outcome [8] | Potency [9] | outcome [10] | outcome [11] | outcome [12] | Potency [13] | outcome [14] | Potency [15] | Potency [16] | Potency [18]

O=C(O)Cc1cc(I)c(Oc2cc(I)c(O)c(I)c2)c(I)c1
inactive: Potency [1] | Potency [17] | outcome [4] | outcome [5] | Potency [6] | outcome [7] | outcome [8] | Potency [9] | outcome [10] | outcome [12] | Potency [13] | outcome [14] | Potency [15] | Potency [16]
active: Potency [18] 10.7 µM

CCC(C)(C)C1CCC(OC)CC1 (stereo not drawn)
inactive: Potency [1] | Potency [3] | Potency [17] | outcome [4] | outcome [5] | Potency [6] | outcome [7] | outcome [8] | Potency [9] | outcome [10] | outcome [11] | outcome [12] | Potency [13] | outcome [14] | Potency [15]

C1CCCCCCCCCCC1
inactive: Potency [1] | Potency [2] | Potency [3] | Potency [17] | fluorescence, relative to Rose Bengal [4] -0.0148% [at 18.6 µM] | fluorescence, % of fluorescein control [5] -0.001% [at 18.6 µM] | fluorescence, % of triamterene [6] -0.115% [at 18.6 µM] | fluorescence, % of fluorescent control [7] -0.0949% [at 18.6 µM] | fluorescence, % of fluorescein [8] 0.0284% [at 18.6 µM] | fluorescence, % of fluorescent control [9] -0.122% [at 18.6 µM] | activity change [10] 0.0049% [at 18.6 µM] | fluorescence, % of Rose Bengal [12] -0.141% [at 18.6 µM] | fluorescence, % of fluorescent control [13] -0.102% [at 18.6 µM] | fluorescence, % of fluorescein control [14] -0.0289% [at 18.6 µM] | fluorescence, % of fluorescent control [15] -0.112% [at 18.6 µM]

NCCNC(=O)c1ccc(Cl)cn1
inactive: Potency [1] | Potency [2] | Potency [3] | Potency [17] | outcome [4] | Potency [6] | outcome [7] | outcome [8] | Potency [9] | outcome [10] | outcome [11] | outcome [12] | Potency [13] | outcome [14] | Potency [15]

COC(=O)C1=C(C)NC(C)=C(C(=O)OCC(C)=O)C1c1ccccc1[N+](=O)[O-] (stereo not drawn)
active: Potency [3] 23.7 µM | Potency [19] 9.44 µM | Potency [18] 21.3 µM
inactive: Potency [1] | Potency [17] | outcome [4] | outcome [5] | Potency [6] | outcome [7] | outcome [8] | Potency [9] | outcome [10] | outcome [11] | outcome [12] | Potency [13] | outcome [14] | Potency [15] | Potency [16]

CC1(C)SC(C)(C)SC(C)(C)S1
inactive: Potency [1] | Potency [3] | Potency [17] | Potency [19] | outcome [4] | outcome [5] | Potency [6] | outcome [7] | outcome [8] | Potency [9] | outcome [10] | outcome [11] | outcome [12] | Potency [13] | outcome [14] | Potency [15]

Cc1onc(-c2ccccc2)c1-c1ccc(S(N)(=O)=O)cc1
inactive: Potency [1] | Potency [2] | Potency [3] | Potency [17] | outcome [4] | Potency [6] | outcome [7] | outcome [8] | Potency [9] | outcome [10] | outcome [12] | Potency [13] | outcome [14] | Potency [15] | Potency [16] | Potency [18]

CCCc1ccccc1O
active: Potency [19] 27.3 µM
inactive: Potency [1] | Potency [3] | outcome [4] | Potency [6] | outcome [7] | outcome [8] | Potency [9] | outcome [10] | outcome [11] | outcome [12] | Potency [13] | outcome [14] | Potency [15] | Potency [16] | Potency [18]

CNc1ncnc2nc[nH]c12
inactive: Potency [2] | Potency [3] | Potency [17] | outcome [4] | outcome [5] | Potency [6] | outcome [7] | outcome [8] | Potency [9] | outcome [10] | outcome [11] | outcome [12] | Potency [13] | outcome [14] | Potency [15]
active: Potency [19] 2.48 µM

Cn1cnc2c(=O)[nH]c(N)nc21
inactive: Potency [1] | Potency [2] | Potency [3] | Potency [17] | outcome [4] | Potency [6] | outcome [7] | outcome [8] | Potency [9] | outcome [10] | outcome [11] | outcome [12] | Potency [13] | outcome [14] | Potency [15]

O=S(=O)(c1cccc2cnccc12)N1CCCNCC1
inactive: Potency [1] | Potency [2] | Potency [17] | outcome [4] | outcome [5] | Potency [6] | outcome [7] | outcome [8] | Potency [9] | outcome [10] | outcome [12] | Potency [13] | outcome [14] | Potency [15]

CCCC(=O)O[C@]1(C(=O)CCl)[C@@H](C)C[C@H]2[C@@H]3CCC4=CC(=O)C=C[C@]4(C)[C@@]3(F)C(=O)C[C@@]21C
active: Potency [19] 23.7 µM | Potency [16] 0.0239 µM [inconclusive]
inactive: Potency [1] | Potency [3] | Potency [17] | outcome [4] | outcome [5] | Potency [6] | outcome [7] | outcome [8] | Potency [9] | outcome [10] | outcome [12] | Potency [13] | outcome [14] | Potency [15]
